Compound activity deposited in PubChem BioAssay by National Center for Advancing Translational Sciences (NCATS).
This is a sample that favours compounds with a hit; in the whole collection about 11% have one here.
NIH3T3 tox – kills NIH 3T3 cells; NIH 3T3 viability, CellTiter-Glo ATP luminescence, 48-72 h; 4.3% of 94,000 active; Potency, µM (highest dose often 96.7 µM), most hits filed as inhibitors; active = well fitted curve in the direction sought with a large enough effect; inconclusive = small, poorly fitted or top-dose-only effect, or another doubt; inactive = no such curve, though single readings can be large; an effect the other way counts as inactive or inconclusive; note: nearly all actives have a fitted effect of over 55% in size
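Cytotoxicity was measured by CellTiter-Glo ATP luminescence after 48 or 72 h compound exposure at 37 °C. Mouse NIH 3T3 fibroblasts were seeded at 400 cells/well and dosed by 23 nL pin transfer.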
Luciferase inh – inhibitors of firefly (Photinus pyralis) luciferase | P08659 | purified P. pyralis luciferase, luminescence, biochemical | Potency, µM (highest dose often 115 µM), hits mostly inhibitors | 2.5% of 76,000 active | AID 1347043; active = well fitted curve in the direction sought with a large enough effect; inconclusive = small, poorly fitted or top-dose-only effect, or another doubt; inactive = no such curve, though single readings can be large; an effect the other way counts as inactive or inconclusive; note: nearly all actives have a fitted effect of over 65% in size
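Biochemical qHTS: compound (6-point titration) added to 10uM D-luciferin plus 10uM ATP in Tris acetate pH 7.5 buffer with Mg, Tween-20 and BSA, then purified enzyme at 10nM; light output imaged.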
NPR1 antag – human Npr1 receptor antagonism; Potency, µM (top dose mostly 46.3 µM), most hits filed as inhibitors; HEK293 hNpr1 GloSensor cGMP, ANP-stimulated luminescence; 1.6% of 76,000 active; P16066; note: nearly all actives have a fitted effect of over 60% in size
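HEK293 cells stably expressing human Npr1 and cGMP GloSensor pGS-40F, loaded 2 h with 2% GloSensor reagent, given compound 30 min at room temperature. Luminescence read before and 20 min after 0.1 nM hNppA.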
HEK293 tox – cytotoxic compounds in HEK 293 cells | HEK 293 viability, ATP luminescence (CellTiter-Glo), 48-72 h | Potency, µM (top dose mostly 115 µM), hits mostly inhibitors | 6.6% of 94,000 active | AID 1345083; active = well fitted curve in the direction sought with a large enough effect; inconclusive = small, poorly fitted or top-dose-only effect, or another doubt; inactive = no such curve, though single readings can be large; an effect the other way counts as inactive or inconclusive; note: nearly all actives have a fitted effect of over 60% in size
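qHTS cytotoxicity; HEK 293, 250 cells/well; compound pinned; 48 or 72 hr, 37 degree Celsius, 5% CO2, 95% humidity; CellTiter-Glo, 10 min RT; luminescence (ATP).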
NPR1 antag cnf – confirmation of human Npr1 natriuretic peptide receptor antagonists; shares compounds with NPR1 antag; AID 1347044; Potency, µM (doses to about 57.6 µM), usual class: inhibitors; HEK293 hNpr1 cGMP GloSensor luminescence, ANP-stimulated; 76% of 1,400 active; note: nearly all actives have a fitted effect of over 70% in size
Npr2 selectivity – hNpr2 antagonism, selectivity versus Npr1; shares compounds with NPR1 antag; Potency, µM (titrated, usually from 57.6 µM), hits mostly inhibitors; AID 1347046; 67% of 1,400 active; HEK293 hNpr2 GloSensor cGMP luminescence, CNP-stimulated; note: nearly all actives have a fitted effect of over 70% in size
FLuc counter – counter-screen for Npr1 antagonists: firefly luciferase inhibitors | shares compounds with NPR1 antag | 0.7% of 1,400 active | Potency, µM (highest dose often 57.6 µM), most hits filed as inhibitors | purified FLuc enzyme, luminescence, Km substrate; active = well fitted curve in the direction sought with a large enough effect; inconclusive = small, poorly fitted or top-dose-only effect, or another doubt; inactive = no such curve, though single readings can be large; an effect the other way counts as inactive or inconclusive
GloSensor cGMP – control cell line activity, Npr1 antagonist counter-screen; shares compounds with NPR1 antag; HEK293 GloSensor cGMP, SNP-stimulated, luminescence; Potency, µM (top dose mostly 57.6 µM), usual class: inhibitors; 69% of 1,400 active; AID 1347051; note: nearly all actives have a fitted effect of over 70% in size
A number is an active result; n = inactive; u = inconclusive; x = no result shown. Unless noted, calls come from the whole dose curve.

SMILES	NIH3T3 tox	Luciferase inh	NPR1 antag	HEK293 tox	NPR1 antag cnf	Npr2 selectivity	FLuc counter	GloSensor cGMP
COc1ccc(OCC2(C)COc3ccc(C(=O)Nc4ccccc4)cc3N2)cc1 (centres undefined)	u	n	25.1µM	u	35.3µM	35.3µM	n	35.3µM
O=C(c1ccoc1)N1CCC(N2C[C@H](Oc3ccccc3)[C@@H]2c2ccncc2)CC1	n	x	x	n	x	x	x	x
O=C(c1ccoc1)N1CCCC(c2noc(COc3ccccc3)n2)C1 (centres undefined)	n	n	u	n	x	x	x	x
COc1ccc(C(=O)Nc2ccc(-c3noc([C@@H]4CCCN4Cc4c[nH]c5ccccc45)n3)cn2)cc1	u	n	10µM	u	10.9µM	19.3µM	n	10.9µM
CCCc1noc(-c2cccn3c(CNC(=O)c4cc(C)ccc4C)nnc23)n1	n	n	n	u	x	x	x	x
O=C(COc1ccc(F)cc1)Nc1cnc(-c2ccccc2)nc1	n	n	n	n	x	x	x	x
COc1ccc(C(=O)Nc2ccc(-c3noc([C@@H]4CCCN4CCCc4ccccc4)n3)cn2)cc1	u	n	12.6µM	15.8µM	17.2µM	19.3µM	n	13.7µM
CCCCOc1ccc(C(=O)N2CCC[C@H]2c2nc(-c3ccc(OC)cc3)no2)cc1	u	n	u	25.1µM	u	n	n	u
N#Cc1cccnc1N1CCC(CO)(Cc2ccccc2C(F)(F)F)CC1	u	n	u	u	22µM	17µM	n	n
Cc1ccc(C)c(NC(=O)N2CCC(Oc3ncccc3C(=O)N3CCCCC3)C2)c1 (centres undefined)	u	n	n	u	x	x	x	x
COc1ccc(C(=O)N2CCN(c3cc(-c4cccs4)[nH]n3)CC2)c(C)c1	u	n	11.2µM	50.1µM	19.3µM	19.3µM	n	15.3µM
O=C(C1CCCC1)N1CC2(CCCN(CC3CC3)C2)Cc2ccccc21 (centres undefined)	n	x	x	u	x	x	x	x
O=C(O)c1ccc(-c2ccc(OC(F)(F)F)cc2)cc1	n	x	x	n	x	x	x	x
CN1C(=O)c2cncnc2OCC1CNC(=O)Cc1cccc(Cl)c1 (centres undefined)	u	n	n	n	x	x	x	x
COc1ccc(C2(C(=O)N3CCC[C@H]3c3nc(-c4ccccc4Cl)no3)CC2)cc1	u	n	10µM	u	21.7µM	21.7µM	n	24.3µM
CN1C[C@@H](NC(=O)c2ccc3c(c2)OCO3)C[C@H]1c1nc(-c2ccc(Cl)cc2)no1	79.4µM	n	35.5µM	50.1µM	28µM	31.4µM	n	25µM
CC(C)NC(=O)C1CCC(=O)N1C1CCN(C(=O)Cc2ccccc2F)CC1 (centres undefined)	n	x	x	n	x	x	x	x
O=C(c1ccc(F)cc1)N1CCC(Cc2nc(-c3ccccc3)no2)CC1	u	n	5µM	u	4.8µM	6.1µM	n	5.4µM
CN(Cc1cccc(C(F)(F)F)c1)C(=O)c1ccc(F)cc1	u	n	n	u	x	x	x	x
CSc1cccc(NC(=O)CN2C(=O)NC3(CCC(C)CC3)C2=O)c1 (centres undefined)	u	n	n	u	x	x	x	x
Cc1cc(C)n(-c2cccc(CN(C)C(=O)c3cn(Cc4ccc(Cl)cc4)nn3)c2)n1	u	n	n	u	x	x	x	x
CN1CCN(C(=O)[C@@H]2CCC[C@@H](NC(=O)NC3CCCC3)CN(C)C(=O)C2)CC1	n	n	n	n	x	x	x	x
Cc1noc(C)c1-c1cc2c(cc(-c3ccccc3)n2C)c(N(C)C)n1	u	n	n	u	x	x	x	x
